Results from PubChem BioAssay (NCATS).
Inconclusive results are not listed. Activity calls are given as the source filed them. Unless noted, the call rests on the fitted dose curve; in most records, active means well fitted curve in the direction sought with a large enough effect; inconclusive means small, poorly fitted or top-dose-only effect, or another doubt; inactive means no such curve, though single readings can be large; an effect the other way counts as inactive or inconclusive.

Columns and labels:
MKL-2 = experiment: qHTS assay to identify novel small-molecules to repurpose for Merkel cell carcinoma treatment (AID 1296009); settings: MCC and control cell lines, CellTiter-Glo viability, 72 h; series mostly up to 46 µM; further: nearly all actives have a fitted effect of over 60% in size; further: potency means the concentration at half of the fitted maximal effect
Summary of the method: (§1)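 Luminescence from CellTiter-Glo, read 10 min after addition at room temperature, reported viability following a 72 hr, 37 degree celsius treatment with NPC or MIPE compounds in titration; values normalized to plate controls.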

UISO = experiment: as above; settings: MCC and control cell lines, CellTiter-Glo viability, 72 h; series mostly up to 46 µM
Summary of the method: as §1

WaGa = experiment: as above; settings: MCC and control cell lines, CellTiter-Glo viability, 72 h; series mostly up to 46 µM
Summary of the method: as §1

CAOV3 = experiment: Primary qHTS to identify gynecologic anti-cancer compounds using libraries of approved drugs and bioactive compounds (AID 1345084); settings: Gynecologic cancer cell panel viability, ATPlite luminescence, 48 h; series mostly up to 57.5 µM; further: nearly all actives have a fitted effect of over 55% in size; further: potency means the concentration at half of the fitted maximal effect
Summary of the method: (§2)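 ATP-based viability (ATPlite), 1,000 cells/well, 16 h pre-incubation, 48 h compound at 37 C, 5% CO2, 15 min RT before read.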

CASKI = experiment: as above; settings: Gynecologic cancer cell panel viability, ATPlite luminescence, 48 h; series mostly up to 57.5 µM
Summary of the method: as §2

Es-2 = experiment: as above; settings: Gynecologic cancer cell panel viability, ATPlite luminescence, 48 h; series mostly up to 57.5 µM
Summary of the method: as §2

HeLa = experiment: as above; settings: Gynecologic cancer cell panel viability, ATPlite luminescence, 48 h; series mostly up to 57.5 µM
Summary of the method: as §2

Hek293T = experiment: as above; settings: Gynecologic cancer cell panel viability, ATPlite luminescence, 48 h, control line for the selectivity index; series mostly up to 57.5 µM
Summary of the method: as §2

JEG-3 = experiment: as above; settings: Gynecologic cancer cell panel viability, ATPlite luminescence, 48 h; series mostly up to 57.5 µM
Summary of the method: as §2

PA-1 = experiment: as above; settings: Gynecologic cancer cell panel viability, ATPlite luminescence, 48 h; series mostly up to 57.5 µM
Summary of the method: as §2

SKOV3 = experiment: as above; settings: Gynecologic cancer cell panel viability, ATPlite luminescence, 48 h; series mostly up to 57.5 µM
Summary of the method: as §2

Tov-21-G = experiment: as above; settings: Gynecologic cancer cell panel viability, ATPlite luminescence, 48 h; series mostly up to 57.5 µM
Summary of the method: as §2

Tov112D = experiment: as above; settings: Gynecologic cancer cell panel viability, ATPlite luminescence, 48 h; series mostly up to 57.5 µM
Summary of the method: as §2

[1] = Drug repurposing screens with cells derived from glioblastoma tumor samples (AID 1345199); settings: GBM patient neurospheres viability, ATP luminescence, 48 h; further: nearly all actives have a fitted effect of over 40% in size; further: potency means the concentration at half of the fitted maximal effect; on activity, negative = cell killing: on the % scale 0 is the no-effect control and ±100 the full control effect
Summary of the method: (§3)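 Primary testing used CD133+ neurospheres from four GBM patients, seven concentrations, 48 h exposure and ATP-based viability; confirmation added three slower-growing patient lines.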

astro = experiment: as above; settings: viability, ATP luminescence, 48 h; series mostly up to 45.9 µM
Summary of the method: as §3

C33A = experiment: Primary qHTS to identify gynecologic anti-cancer compounds using libraries of approved drugs and bioactive compounds (AID 1345084); settings: Gynecologic cancer cell panel viability, ATPlite luminescence, 48 h; series mostly up to 57.5 µM; further: nearly all actives have a fitted effect of over 55% in size; further: potency means the concentration at half of the fitted maximal effect
Summary of the method: as §2

OV90 = experiment: as above; settings: Gynecologic cancer cell panel viability, ATPlite luminescence, 48 h; series mostly up to 57.5 µM
Summary of the method: as §2

[2] = molecular target: Nuclear receptor subfamily 1 group I member 2 (Rattus norvegicus) (UniProt Q9R1A7); experiment: qHTS assay for small molecule activators of the rat pregnane X receptor (rPXR) signaling pathway (AID 651751; call rule not given here; further: 0% is about no effect); settings: rPXR reporter cells, luciferase (One-Glo), 24 h
Chain of Nuclear receptor subfamily 1 group I member 2 (Rattus norvegicus) (Q9R1A7 whole entry, looked up): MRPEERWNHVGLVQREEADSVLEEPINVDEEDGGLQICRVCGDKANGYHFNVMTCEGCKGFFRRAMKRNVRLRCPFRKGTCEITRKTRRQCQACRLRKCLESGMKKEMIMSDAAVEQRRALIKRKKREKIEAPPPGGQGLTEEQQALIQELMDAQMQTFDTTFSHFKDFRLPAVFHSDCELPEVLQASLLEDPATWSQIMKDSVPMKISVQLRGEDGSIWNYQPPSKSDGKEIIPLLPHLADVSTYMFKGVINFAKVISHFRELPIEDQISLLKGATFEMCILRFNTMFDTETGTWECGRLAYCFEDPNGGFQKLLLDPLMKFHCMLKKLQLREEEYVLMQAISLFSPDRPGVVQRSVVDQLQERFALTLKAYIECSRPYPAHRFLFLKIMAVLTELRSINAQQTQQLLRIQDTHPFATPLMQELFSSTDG

[3] = at 108 µM (top of the series), tumour line B
[4] = at 108 µM (top of the series), tumour line D
[5] = at 45.9 µM (top of the series), tumour line B
[6] = at 45.9 µM (top of the series), tumour line D
[7] = at 21.2 µM (top of the series), tumour line B
[8] = at 21.2 µM (top of the series), tumour line D

COc1cc(C[C@@H](C)N)c(OC)cc1C
active: Potency ([1]; tumour line A) 31.6 µM
inactive: Potency (MKL-2) | Potency (UISO) | Potency (WaGa) | Potency (CAOV3) | Potency (CASKI) | Potency (Es-2) | Potency (HeLa) | Potency (Hek293T) | Potency (JEG-3) | Potency (PA-1) | Potency (SKOV3) | Potency (Tov-21-G) | Potency (Tov112D) | activity, negative = cell killing [1, 3] -21.2% | activity, negative = cell killing [1, 4] -18.9% | Potency (astro)

Nc1ccc(Cl)cc1C(=O)c1ccccc1F
inactive: Potency (MKL-2) | Potency (WaGa) | Potency (C33A) | Potency (CAOV3) | Potency (CASKI) | Potency (Es-2) | Potency (HeLa) | Potency (Hek293T) | Potency (JEG-3) | Potency (OV90) | Potency (PA-1) | Potency (SKOV3) | Potency (Tov-21-G) | Potency (Tov112D)

Nc1ccc(N)cc1
inactive: Potency (MKL-2) | Potency (UISO) | Potency (WaGa) | Potency (C33A) | Potency (CASKI) | Potency (Es-2) | Potency (HeLa) | Potency (Hek293T) | Potency (JEG-3) | Potency (OV90) | Potency (PA-1) | Potency (SKOV3) | Potency (Tov-21-G) | Potency (Tov112D) | activity, negative = cell killing [1, 5] -10.5% | activity, negative = cell killing [1, 6] -20.4% | Potency (astro)

O=c1n(Cl)c(=O)n(Cl)c(=O)n1Cl
inactive: Potency (MKL-2) | Potency (UISO) | Potency (WaGa) | Potency (C33A) | Potency (CASKI) | Potency (Es-2) | Potency (HeLa) | Potency (Hek293T) | Potency (JEG-3) | Potency (OV90) | Potency (PA-1) | Potency (SKOV3) | Potency (Tov-21-G) | Potency (Tov112D) | activity, negative = cell killing [1, 5] -0.787% | activity, negative = cell killing [1, 6] 7.38% | Potency (astro) | max response [2] -5.15%

CCC1(c2cccc(O)c2)CCCCN(C)C1 (stereo not given)
inactive: Potency (MKL-2) | Potency (UISO) | Potency (WaGa) | Potency (C33A) | Potency (CASKI) | Potency (Es-2) | Potency (HeLa) | Potency (Hek293T) | Potency (JEG-3) | Potency (OV90) | Potency (PA-1) | Potency (SKOV3) | Potency (Tov-21-G) | Potency (Tov112D) | activity, negative = cell killing [1, 7] -5.3% | activity, negative = cell killing [1, 8] -23.7% | Potency (astro)

CCCCCCCCCCCC[N+](C)(C)CCOc1ccccc1
inactive: Potency (JEG-3) | max response [2] -13.8%
active: Potency (MKL-2) 1.06 µM | Potency (UISO) 9.44 µM | Potency (WaGa) 4.22 µM | Potency (Es-2) 31.6 µM | Potency (HeLa) 31.6 µM | Potency ([1]; tumour line A) 12.6 µM | Potency ([1]; tumour line B) 15.8 µM | Potency ([1]; tumour line D) 11.2 µM | Potency (astro) 20 µM

Cc1cccc(Cc2cnc[nH]2)c1C
inactive: Potency (MKL-2) | Potency (WaGa) | Potency (C33A) | Potency (CAOV3) | Potency (CASKI) | Potency (Es-2) | Potency (HeLa) | Potency (Hek293T) | Potency (JEG-3) | Potency (OV90) | Potency (PA-1) | Potency (SKOV3) | Potency (Tov-21-G) | Potency (Tov112D) | activity, negative = cell killing [1, 5] -15.8% | activity, negative = cell killing [1, 6] -4.57% | Potency (astro)
active: Potency ([1]; tumour line A) 35.5 µM

C[C@@H]1CC[C@H]2[C@@H](C)C(=O)O[C@@H]3O[C@@]4(C)CC[C@@H]1[C@]32OO4
inactive: Potency (MKL-2) | Potency (WaGa) | Potency (C33A) | Potency (CAOV3) | Potency (CASKI) | Potency (Es-2) | Potency (HeLa) | Potency (Hek293T) | Potency (JEG-3) | Potency (OV90) | Potency (PA-1) | Potency (SKOV3) | Potency (Tov-21-G) | Potency (Tov112D) | activity, negative = cell killing [1, 5] -29.6% | Potency (astro)

CN(C)CCc1c[nH]c2ccccc12
inactive: Potency (MKL-2) | Potency (UISO) | Potency (WaGa) | Potency (C33A) | Potency (CASKI) | Potency (Es-2) | Potency (HeLa) | Potency (Hek293T) | Potency (JEG-3) | Potency (OV90) | Potency (PA-1) | Potency (SKOV3) | Potency (Tov-21-G) | Potency (Tov112D) | activity, negative = cell killing [1, 3] -3.73% | activity, negative = cell killing [1, 4] -2.02% | Potency (astro)

C[C@H]1C(=O)O[C@@H]2CCN3CC=C(COC(=O)[C@](C)(O)[C@]1(C)O)[C@H]23
inactive: Potency (MKL-2) | Potency (UISO) | Potency (WaGa) | Potency (C33A) | Potency (CASKI) | Potency (Es-2) | Potency (HeLa) | Potency (Hek293T) | Potency (JEG-3) | Potency (OV90) | Potency (PA-1) | Potency (Tov-21-G) | Potency (Tov112D) | activity, negative = cell killing [1, 5] -12.9% | activity, negative = cell killing [1, 6] -22.3% | activity, negative = cell killing ([1]; at 46 µM (top of the series), tumour line A) -27.9% | Potency (astro) | max response [2] 0.678%

CN1C2CCC(C)(C)C1CC(OC(=O)C(O)(c1cccs1)c1cccs1)C2 (stereo not given)
inactive: Potency (MKL-2) | Potency (UISO) | Potency (WaGa) | Potency (C33A) | Potency (CASKI) | Potency (Es-2) | Potency (HeLa) | Potency (Hek293T) | Potency (JEG-3) | Potency (PA-1) | Potency (SKOV3) | Potency (Tov-21-G) | Potency (Tov112D)

CN1C(=O)CN=C(c2ccccc2)c2cc(Cl)ccc21
inactive: Potency (MKL-2) | Potency (UISO) | Potency (WaGa) | Potency (C33A) | Potency (CASKI) | Potency (Es-2) | Potency (HeLa) | Potency (Hek293T) | Potency (JEG-3) | Potency (OV90) | Potency (PA-1) | Potency (Tov-21-G) | Potency (Tov112D) | activity, negative = cell killing [1, 5] -4.05% | activity, negative = cell killing [1, 6] -1.05% | Potency (astro)

CCC(=O)O[C@H]1CC[C@H]2[C@@H]3CCC4=CC(=O)CC[C@]4(C)[C@H]3CC[C@]12C
inactive: Potency (MKL-2) | Potency (UISO) | Potency (C33A) | Potency (CAOV3) | Potency (CASKI) | Potency (Es-2) | Potency (Hek293T) | Potency (JEG-3) | Potency (SKOV3) | Potency (Tov-21-G) | Potency (Tov112D) | activity, negative = cell killing [1, 7] -4.44% | activity, negative = cell killing [1, 8] -24.6% | Potency (astro)
active: Potency (HeLa) 3.55 µM | Potency (PA-1) 15.8 µM | Potency ([1]; tumour line A) 14.1 µM

C[C@]12CC[C@H]3[C@@H](CCC4=CC(=O)CC[C@@]43C)[C@@H]1CC[C@@H]2C(=O)O
inactive: Potency (MKL-2) | Potency (UISO) | Potency (WaGa) | Potency (C33A) | Potency (CASKI) | Potency (Es-2) | Potency (Hek293T) | Potency (JEG-3) | Potency (OV90) | Potency (PA-1) | Potency (SKOV3) | Potency (Tov-21-G) | Potency (Tov112D)

O=C(N[C@@H]1N=C(c2ccccc2F)c2cccc3c2N(CC3)C1=O)c1cc2ccccc2[nH]1
active: Potency (UISO) 2.99 µM | Potency (HeLa) 12.6 µM
inactive: Potency (MKL-2) | Potency (WaGa) | activity, negative = cell killing [1, 5] -3.52% | activity, negative = cell killing [1, 6] -3.25%

C[C@]12CC[C@H]3[C@@H](CC=C4C[C@@H](O)CC[C@@]43C)[C@@H]1CC[C@@H]2O
inactive: Potency (MKL-2) | Potency (UISO) | Potency (WaGa) | Potency (C33A) | Potency (CASKI) | Potency (Es-2) | Potency (HeLa) | Potency (Hek293T) | Potency (JEG-3) | Potency (OV90) | Potency (PA-1) | Potency (SKOV3) | Potency (Tov-21-G) | Potency (Tov112D) | activity, negative = cell killing [1, 5] -14.5% | Potency (astro)
active: Potency ([1]; tumour line A) 11.2 µM
